# Hits are enriched below; roughly 4.1% of the tested compounds scored in any of these assays.
# tim23-1 inh = inhibits growth of tim23-1 mutant yeast; inhibition, % at 20 µM; actives 1.3% (n = 330,000); S. cerevisiae tim23-1 growth, BacTiter-Glo luminescence, 24 h; AID 463212;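 active means growth inhibition of the mutant yeast at or above 50%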;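 further: temperature-sensitive mutant grown at 25 °C; plate controls were DMSO-treated mutant yeast for no effect and medium wells lacking yeast for full effect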
# NALP1 yeast inh = NALP1 inhibition; S. cerevisiae NALP1/ASC/caspase-1 growth, X-gal OD620, 72 h; inhibition, % at 10 µM; actives 0.61% (n = 280,000); AID 2071; in the data active means inhibition mostly above about 24%, no sharp cut-off; inactive means mostly below about 32%
# PfHsp90 set2 = reduces growth (ATP signal) of yeast expressing P. falciparum Hsp90 | S. cerevisiae expressing PfHsp90, BacTiter-Glo ATP, 48 h; yeast lacking PDR1 and PDR3 efflux regulators | inhibition, % at 9.4 µM | actives 0.32% (n = 310,000) | AID 504621;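 active means every replicate shows inhibition above about 80%, whatever the replicate mean, limit read from the data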;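 further: 0% = DMSO neutral controls and 100% = 20 µM radicicol positive controls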
# tim10-1 inh = growth inhibitors of tim10-1 mutant yeast. S. cerevisiae tim10-1 ts strain growth, BacTiter-Glo, 24 h. inhibition, % at 20 µM. actives 2.2% (n = 330,000). AID 463190;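 active means inhibition of at least 40%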;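 further: mutant grown at 25 °C; 0% = DMSO wells with yeast and 100% = wells holding no yeast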
# NALP3 yeast inh = NALP3 inhibition in yeast; inhibition, % at 10 µM; actives 0.39% (n = 330,000); Yeast reconstituted NLRP3/ASC/caspase-1, beta-gal luminescence, 24 h;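 active means inhibition of 50% or more; inactive means inhibition below 50%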;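 further: plate controls were induced DMSO wells for no effect and uninduced yeast grown without galactose for full effect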
# TIM10 inh = growth inhibitors of TIM10 yeast strain; S. cerevisiae TIM10 strain growth, BacTiter-Glo luminescence, 24 h; inhibition, % at 10 µM; actives 1.4% (n = 330,000); AID 463195;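 active means inhibition of 40% or more at the single tested concentration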;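 further: wild-type TIM10 isogenic control strain grown at permissive 25 °C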
# NALP3 yeast conf = confirmation of NALP3 inhibitors in yeast; shares compounds with NALP3 yeast inh; yeast expressing human NALP3, luminescence; inhibition, % at 10 µM; actives 81% (n = 1,300); in the data active means inhibition above about 48%
# Casp1 ASC ctr = caspase-1-ASC yeast counter-screen hit | shares compounds with NALP3 yeast inh | yeast expressing Caspase-1-ASC, luminescence counter screen | inhibition, % at 10 µM | actives 66% (n = 1,000) | AID 488784
# NALP3 retest = confirmation retest of NALP3 inhibitors in yeast. inhibition, % at 10 µM. shares compounds with NALP3 yeast inh. yeast expressing human NALP3, luminescence read-out. actives 53% (n = 1,000)
# tim10-1 conf = confirmation of tim10-1 mutant yeast growth inhibitors; inhibition, % at 20 µM; S. cerevisiae tim10-1 ts strain growth, BacTiter-Glo, 24 h; shares compounds with tim10-1 inh; actives 56% (n = 7,400);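 active means inhibition of yeast growth at or above a set limit in either of two repeat tests at 20 µM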;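 further: tim10-1 mutant grown at permissive 25 °C to find synthetic lethal compounds; 0% = DMSO yeast wells and 100% = medium wells without yeast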
# tim10 confirm = TIM10 yeast growth inhibition, confirmed | shares compounds with TIM10 inh | S. cerevisiae tim10 strain growth, BacTiter-Glo luminescence, 24 h | inhibition, % at 10 µM | actives 63% (n = 4,600) | AID 463215;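 active means inhibition of yeast growth at or above a set limit in either of two replicates at 10 µM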;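 further: this counterscreen used the strain with wild-type TIM10; 0% = yeast with DMSO and 100% = medium wells lacking yeast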
# tim23-1 confirm = confirmation of tim23-1 mutant yeast growth inhibitors | shares compounds with tim23-1 inh | S. cerevisiae tim23-1 growth, BacTiter-Glo luminescence, 24 h | inhibition, % at 20 µM | actives 83% (n = 4,400) | AID 463218;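 active means inhibition above about 39% in either of two replicate wells at 20 µM, limit read from the data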;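 further: temperature-sensitive tim23-1 mutant grown at 25 °C; 0% = DMSO wells with yeast and 100% = medium wells without yeast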
# Active calls of the source: *; · = not tested or not shown; ! = repeats disagree. Unless noted, no stated cut-off is given here; in the data, active means inhibition above about 50%; inactive means the rest.
SMILES,tim23-1 inh,NALP1 yeast inh,PfHsp90 set2,tim10-1 inh,NALP3 yeast inh,TIM10 inh,NALP3 yeast conf,Casp1 ASC ctr,NALP3 retest,tim23-1 confirm,others
Cc1cc(CC(C)C)n(-c2nc3ccccc3c(=O)n2OCC(=O)N(C)C)n1,18,7,-2,15,2,5,·,·,·,·,
COc1ccccc1/C=c1\sc2nc(-c3ccco3)nn2c1=O,49,·,46,39,18,32,·,·,·,·,
O=C(Nc1ccc2c(c1)ncn2C1CCCCC1)c1ccco1,51*,-4,·,36,53*,66*,70*,55*,52*,77*,tim10 confirm=53*
COc1ccc(/C=C/C(=O)NCCCNC(=O)/C=C/c2ccc(OC)c(OC)c2)cc1OC,5,·,4,-10,16,4,·,·,·,·,
CCN1CCN(C(c2cccnc2)c2c(NC(=O)c3ccco3)sc(C)c2C)CC1 (stereo not drawn),15,·,-4,8,2,-3,·,·,·,·,
COc1cccc(C(=O)Nc2ccccc2)c1,50*,4,19,25,51*,44*,80*,48,39,58*,tim10 confirm=27
CC(=O)N1CCN(C(=O)c2cc3ccccc3o2)CC1,1,18,-9,-19,-1,-11,·,·,·,·,
Cc1c(C)c2cccnc2c2ncccc12,69*,·,124*,38,78*,57*,86*,96*,86*,45*,tim10 confirm=62*
CCc1ccc(/C=C(\C)C(=O)c2c(C)cc(C)[nH]c2=O)cc1,13,24,5,20,6,2,·,·,·,·,
O=C(CN1C(=O)NC2(CCCCCCC2)C1=O)NCc1ccccc1,14,·,-2,3,1,2,·,·,·,·,
O=C(N/N=C/C(Br)=C\c1ccccc1)c1ccco1,66*,8,13,-88,64*,-15,77*,74*,54*,45*,
C#CCOc1ccc2c3c(c(=O)oc2c1)CCCC3,57*,24,-8,39,59*,0,62*,60*,35,50*,
CC(=O)CCn1cc([N+](=O)[O-])nc1C,3,6,-7,-16,-10,5,·,·,·,·,
COc1cccc(NC(=O)c2cccs2)c1,51*,10,·,27,68*,66*,81*,71*,57*,75*,tim10 confirm=56*
CCCCC1(C)NC(=S)N2N1C(=S)NC2(C)CCCC (stereo not drawn),15,-5,-16,-17,7,-13,·,·,·,·,
CC(Sc1nc2ccccc2s1)C(=O)N(C)Cc1ccccc1 (stereo not drawn),15,17,18,-43,26,-32,·,·,·,·,
COc1ccccc1C(=O)NCCC(=O)Nc1ccc(S(=O)(=O)N2C(C)CCCC2C)cc1 (stereo not drawn),16,·,-19,12,1,3,·,·,·,·,
CCOc1ccc(S(=O)(=O)NCCC(=O)NCc2cccnc2)cc1,-7,·,·,6,8,13,·,·,·,·,
CCCCc1cc(O)c(CCCC)c(O)c1,53*,16,8,35,51*,-3,62*,34,50,42*,
O=C(Nc1cccc2nsnc12)c1cccs1,61*!,9,-24,16,70*!,69*!,89*,78*,61*,76*,tim10 confirm=58*
COc1ccc(S(=O)(=O)c2c(O)c3ccc(C(=O)Nc4ccc(F)cc4F)cc3[nH]c2=O)cc1,0,-14,-28,0,-1,11,·,·,·,·,
CCCNC(=O)c1onc(CSc2ccc(F)cc2)c1C(=O)NCCOC,26,·,-4,6,15,9,·,·,·,·,
O=c1c2ccccc2nc2c3ccccc3cnn12,55*,1,0,-12,56*,39,63*,55*,66*,64*,
CCN1C(=O)/C(=C/c2nc3ccccc3c(=O)[nH]2)c2ccccc21,·,12,2,·,·,·,·,·,·,·,
Cc1cn(C2CC(O)C(CO)O2)c(=O)n(Cc2ccccc2)c1=O (stereo not drawn),·,·,8,·,·,·,·,·,·,·,
SMILES,tim23-1 inh,NALP1 yeast inh,PfHsp90 set2,tim10-1 inh,NALP3 yeast inh,TIM10 inh,NALP3 yeast conf,Casp1 ASC ctr,NALP3 retest,tim23-1 confirm,others
Cc1ccccc1NC(=O)CCNS(=O)(=O)c1cccc2nsnc12,2,7,8,3,10,-11,·,·,·,·,
Cc1ccc(-c2[nH]ncc2C(=O)c2cccc(F)c2)c(O)c1,30,11,0,33,6,5,·,·,·,·,
CC(C)N=c1cc2n(-c3ccc(Cl)cc3)c3ccccc3nc-2cc1Nc1ccc(Cl)cc1,58*,·,11,41*,56*,24,68*,·,·,57*,tim10-1 conf=2
O=C(CC(=O)c1c(F)cccc1Cl)c1ccccc1O,63*,21,-65,52*,51*,8,70*,61*,48,64*,tim10-1 conf=14
CCc1ccc(NC(=O)c2nc(S(=O)(=O)Cc3ccccc3)ncc2Cl)cc1,66*,12,99*,-105,60*,-1,73*,54*,66*,22,
COc1ccc(C2=C(N)c3ccccc3C2=O)cc1,31,4,38,-30,30,20,·,·,·,·,
O=C(COC(=O)c1cncc(Br)c1)NC1CCCCC1,1,-10,-30,-1,25,-22,·,·,·,·,
N#C/C(=C\c1cccc(Br)c1)C(=O)N1CCCCC1,81*,26,-122,70*,60*,63*,58*,68*,50*,73*,tim10-1 conf=68*;tim10 confirm=74*
O=C(COC(=O)CNC(=O)c1ccccc1Cl)Nc1ccccc1Cl,10,·,-10,10,11,-2,·,·,·,·,
O=C(CNC(=O)c1ccccc1Cl)OC1CCOC1=O (stereo not drawn),5,21,13,-4,-12,7,·,·,·,·,
CCOC(=O)N1C(=O)C2(CCCCC2)N(c2ccccc2Cl)C1=S,78*,38,-22,60*,64*,57*,67*,34,51*,68*,tim10-1 conf=52*;tim10 confirm=-2
O=C(Nc1ccc(C(F)(F)F)cc1Cl)c1ccc(Cn2cc(Br)cn2)o1,24,5,-38,37,23,7,·,·,·,·,
O=C(Nc1cccc(F)c1)C1CCCCC1,23,·,24,-6,8,11,·,·,·,·,
